The values below come from PubChem BioAssay (NCI).

About 83,000 compounds went through this panel and 20% of them were active in at least one assay; those are over-represented in the sample as a whole.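 Values shown are percent growth following 48 h exposure of cells in 96-well plates to a single concentration of compound; below 10 was considered active.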 The source made the active and inactive calls.

In this test the test system is NCI-H522 lung. Nature of the test: NCI-60 one-dose screen, 48 h (100 = growth as untreated, 0 = no growth, -100 = all killed). Conditions: 10 µM. On the procedure:
Growth inhibition of the NCI-H522 human Non-Small Cell Lung tumor cell line is measured as a screen for anti-cancer activity. Cells are grown in 96 well plates and exposed to the test compound for 48 hours. Compounds are tested at a single concentration, which is 10^-5 M for most compounds. The reported endpoint is percent growth (GI% or GIPRCNT), where numbers from 0 - 100% represent growth inhibition, and numbers from -100% - 0 represent cell death. For example, a value of 40 represents 60% growth inhibition. A value of 0 means no net growth occurred over the course of the experiment. A value of -40 indicates 40% of cells at the beginning of the experiment died by the end of the experiment. A value of -100 means all cells are dead at the end of the experiment.
NCI-60 Human Tumor Cell Lines Screen was performed using the standard one-dose NCI protocol, which is described in more detail at https://dtp.cancer.gov/discovery_development/nci-60/default.htm.
Compounds with GIPRCNT values below 10 were considered active. Activity score was based on GIPRCNT using the following formula: […]
Score is 0 for GIPRCNT values of 100 or above, 50 for GIPRCNT values of 0, and 100 for GIPRCNT values of -100.
For `CC(=O)N1N=C(c2ccc(Nc3ccnc4cc(Cl)ccc34)cc2)CC1c1ccc(Cl)cc1` (stereo not given), the growth was 24% (inactive). With `CCCCCCCCCCN1CCC(N2CCCCC2)CC1` the figure was -59.7% (active); with `NS(=O)(=O)c1cc2c(cc1Cl)NC=NS2(=O)=O`, 91.4% (inactive); with `C=C(CN1CCc2c([nH]c3ccccc23)C1)c1ccc(C(=O)Nc2ccon2)cc1`, -15% (active). Turning to `O=C(COc1cccc(/C=C2\Oc3ccc4ccccc4c3C2=O)c1)c1ccc(Cl)cc1`, the growth was 38% (inactive).

With `O=C(O)c1ccc(CNS(=O)(=O)c2ccc3ccccc3c2)cc1`, the growth was 104% (inactive).

For `Cc1cc(Cl)ccc1Nc1nc(C(F)(F)F)ccc1C(=O)N/N=C/c1ccc(Cl)cc1`, the growth was -17.6% (active). In the case of `O=CN1N=C(c2ccc(Nc3ccnc4cc(Cl)ccc34)cc2)CC1c1ccc(Cl)cc1` (stereo not given) it was 26.9% (inactive). For the compound `CCOC(=O)CCC(=O)O[C@H]1[C@H](O[C@@H]2[C@@H](C)[C@H](O[C@H]3C[C@@](C)(OC)[C@@H](O)[C@H](C)O3)[C@@H](C)C(=O)O[C@H](CC)[C@@](C)(O)[C@H](O)[C@@H](C)C(=O)[C@H](C)C[C@@]2(C)O)O[C@H](C)C[C@@H]1N(C)C`, the growth is 92.6% (inactive). As to `Cn1ccnc1C(=O)/C=C/c1ccc(C(=O)Nc2nc3ccccc3[nH]2)cc1`, the growth was 58.6% (inactive). Take `CC(C)=CCNc1ncnc2c1ncn2C1OC(COP(=O)(O)O)C(O)C1O` (stereo not given): the growth is 9.55% (active). `CC(=O)O[C@H]1CC[C@@]2(C)C(=CC[C@@H]3[C@@H]2CC[C@]2(C)C(c4cccnc4)=CC[C@@H]32)C1`: the growth was 38.3% (inactive). Consider `Nc1ccn(C2O[C@H](CO)[C@@H](O)[C@@H]2O)c(=O)n1` (stereo not given in full), for which the growth is 68.1% (inactive). With `COc1ccc(CNC(=O)c2c(C)n([O-])c3cc(F)c(F)cc3[n+]2=O)cc1`, the growth was 77.9% (inactive). Regarding `Cn1cnc([N+](=O)[O-])c1Sc1nc(N)nc2nc[nH]c12`, the growth is 41.3% (inactive). As to `COc1cccc2c1C(=O)c1c(O)c3c(c(O)c1C2=O)C[C@@](O)(C(C)=O)C[C@@H]3O[C@H]1C[C@H](N)[C@H](O)[C@H](C)O1`, the growth is -89.3% (active).

As for `COc1ccc(/C=C/C(=O)c2cccc(NS(C)(=O)=O)c2)cc1`, the growth was 66.5% (inactive). In the case of `COc1cc2c(cc1OC)C(=O)/C(=C/c1cccc(OCC(=O)c3ccccc3)c1)C2` it was 48.3% (inactive); in that of `O=c1[nH]cc(Nc2cc(Cl)c3nonc3c2[N+](=O)[O-])c(=O)[nH]1`, 98% (inactive); in that of `O=C(c1ccc(Cl)cc1)c1ccc(Cl)cc1`, 85.2% (inactive). Take `COc1cc(/C=N/OC(=O)Nc2ccccc2)cc(OC)c1OC`: the growth is 86.2% (inactive). With `COc1ccc(C2CC(c3ccc(Nc4ccnc5cc(Cl)ccc45)cc3)=NN2C(C)=O)cc1` (stereo not given) the figure was 67.3% (inactive); with `CC1C(=O)NC2=Nc3ccccc3C(=O)NN21` (stereo not given), 97.5% (inactive); with `NC(=O)c1cc(Br)cc(Br)c1NS(=O)(=O)c1ccccc1`, 100% (inactive). Consider `CSc1nc(Nc2ccc(S(=O)(=O)Nc3ccon3)cc2)c(C#N)c(-c2ccc(Cl)cc2)n1`, for which the growth is 84.9% (inactive).

On to `Cc1onc(-c2ccccc2Cl)c1C(=O)N[C@@H]1C(=O)N2[C@@H]1SC(C)(C)[C@@H]2C(=O)O`, for which the growth is 96.1% (inactive). In the case of `CC12CCC3C(=CCc4cc(O)ccc43)C1CCC2=O` (stereo not given) it was 97% (inactive); in that of `COc1cc(OC)c2c(c1Cl)O[C@]1(C2=O)C(OCc2ccccc2)=CC(=O)C[C@H]1C`, -24.7% (active). With `CCc1ccc(-c2nc(SCC(=O)NC3CCCCC3)n[nH]2)cc1` the figure was 73.6% (inactive); with `CC(=O)Nc1cc(C(c2ccccc2)c2ccccc2)cc(C(c2ccccc2)c2ccccc2)c1C`, 45.6% (inactive); with `Cc1ccc(C2=NNC(c3sc(Cl)nc3Cl)C2)cc1` (stereo not given), 18.1% (inactive). On to `CCOc1nc(-c2ccco2)n2nc(-c3ccco3)cc2n1`, for which the growth was 99.1% (inactive). With `C[C@H]1O[C@@H](O[C@H]2[C@@H](O)C[C@H](O[C@H]3[C@@H](O)C[C@H](O[C@H]4CC[C@]5(C)C6CC[C@]7(C)[C@@H](C8=CC(=O)OC8)CC[C@]7(O)C6CC[C@@H]5C4)O[C@@H]3C)O[C@@H]2C)C[C@H](O)[C@@H]1O` (stereo not given in full) the figure was -65% (active); with `O=C(NC1CCS(=O)(=O)C1)c1ccc(C(=O)c2ccccc2)cc1` (stereo not given), 90.9% (inactive); with `Cc1ncc(C(=O)Nc2ccc(CN3CCN(C)CC3)c(C(F)(F)F)c2)cc1C#Cc1cncc2ncccc12`, 86.5% (inactive). With `O=C(/C=C/c1cccc(O)c1)c1cccc(-n2cc(-c3ccccc3)[nH]c2=O)c1`, the growth was -21.8% (active).

As for `CCSc1ncc(Br)c(Sc2nc(N)nc3nc[nH]c23)n1`, the growth was 59% (inactive). Consider `O=Nc1c2cccnc2n2nnc3ccc(Cl)cc3c12`, for which the growth is -71.5% (active). Turning to `CCOC(=O)Nc1cc(-c2ccc(C)c(NS(C)(=O)=O)c2)nn2c(C)nnc12`, the growth was -11.8% (active). With `O=C(Nc1ccc(Cl)cc1)Nc1ccccc1CNc1nc(Nc2ccc(OCCN3CCCC3)cc2)ncc1Cl` the figure was -17% (active).
